FLuc inh: inhibitors of firefly (Photinus pyralis) luciferase; P08659; purified P. pyralis luciferase, luminescence, biochemical; Potency, µM (series often up to 115 µM), actives largely listed as inhibitors; actives 2.5% (n = 76,000); also: nearly all actives have a fitted effect of over 65% in size
Target sequence (P08659 whole entry, looked up): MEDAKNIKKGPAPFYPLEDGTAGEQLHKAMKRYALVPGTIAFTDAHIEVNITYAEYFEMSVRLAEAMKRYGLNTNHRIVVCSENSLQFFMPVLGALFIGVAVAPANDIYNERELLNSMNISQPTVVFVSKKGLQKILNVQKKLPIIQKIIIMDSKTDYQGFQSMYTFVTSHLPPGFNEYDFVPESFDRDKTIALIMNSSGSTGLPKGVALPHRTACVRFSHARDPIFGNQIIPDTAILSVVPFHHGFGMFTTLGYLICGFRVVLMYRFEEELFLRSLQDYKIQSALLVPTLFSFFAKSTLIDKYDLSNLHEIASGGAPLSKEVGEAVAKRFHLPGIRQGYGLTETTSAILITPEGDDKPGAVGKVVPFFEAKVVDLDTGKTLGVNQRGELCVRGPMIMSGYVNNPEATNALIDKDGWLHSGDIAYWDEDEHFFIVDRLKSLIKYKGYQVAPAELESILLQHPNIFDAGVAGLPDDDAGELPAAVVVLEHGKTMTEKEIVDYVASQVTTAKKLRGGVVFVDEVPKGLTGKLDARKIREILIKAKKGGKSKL
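Inhibitors were tested against purified firefly luciferase in a biochemical, low-substrate format (both substrates at 10uM) and luminescence measured with a CCD imager.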
NIH3T3 tox: cytotoxic compounds in NIH 3T3 cells; NIH 3T3 viability, CellTiter-Glo ATP luminescence, 48-72 h; Potency, µM (doses to about 96.7 µM), usual class: inhibitors; actives 4.3% (n = 94,000); also: nearly all actives have a fitted effect of over 55% in size
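Cells were seeded at 400 per well, treated with pin-transferred compound, and kept 48 or 72 hr at 37 °C before CellTiter-Glo addition and luminescence imaging of cellular ATP.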
hNpr1 antagonist: human Npr1 receptor antagonism | AID 1347048 | actives 1.6% (n = 76,000) | Potency, µM (doses to about 46.3 µM), hits mostly inhibitors | HEK293 hNpr1 GloSensor cGMP, ANP-stimulated luminescence; calls by dose curve; also: nearly all actives have a fitted effect of over 60% in size
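HEK293 cells stably expressing human Npr1 and cGMP GloSensor pGS-40F, loaded 2 h with 2% GloSensor reagent, given compound 30 min at room temperature. Luminescence read before and 20 min after 0.1 nM hNppA.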
HEK cytotox: cytotoxic compounds in HEK 293 cells | HEK 293 viability, ATP luminescence (CellTiter-Glo), 48-72 h | Potency, µM (series often up to 115 µM), hits mostly inhibitors | actives 6.6% (n = 94,000); also: nearly all actives have a fitted effect of over 60% in size
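qHTS cytotoxicity; HEK 293, 250 cells/well; compound pinned; 48 or 72 hr, 37 degree Celsius, 5% CO2, 95% humidity; CellTiter-Glo, 10 min RT; luminescence (ATP).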
Large screens that a line does not name were inactive. In the library only some 11% were active in any assay of this set; here they are far more common. Unless noted, calls follow the shape of the dose curve; as a rule, active = well fitted curve in the direction sought with a large enough effect; inconclusive = small, poorly fitted or top-dose-only effect, or another doubt; inactive = no such curve, though single readings can be large; an effect the other way counts as inactive or inconclusive.

Cc1noc2c(NC3CCN(C)CC3)cc(-c3cccnc3)nc12	NIH3T3 tox inconclusive, HEK cytotox inconclusive
O=C(N[C@H]1CO[C@H]2[C@@H]1OC[C@@H]2n1cc(-c2ccccc2)nn1)c1ccc(C(F)(F)F)cc1	NIH3T3 tox inconclusive, hNpr1 antagonist inconclusive, HEK cytotox 40µM
O=C(NCc1ccccc1)c1cnc2n1CCN(Cc1ccc(F)cc1)CC2	NIH3T3 tox inconclusive, HEK cytotox 28.2µM
O=C(O)c1ccc(CN2C[C@H](O)C[C@H]2c2nc(-c3cccc([N+](=O)[O-])c3)no2)cc1	FLuc inh inconclusive
FC(F)(F)c1cccc(-c2noc(-c3ccc(NCCN4CCOCC4)nc3)n2)c1	FLuc inh inconclusive, NIH3T3 tox inconclusive, hNpr1 antagonist 11.2µM, HEK cytotox 11.2µM
C[S+](=O)([O-])c1ccc(-c2nnc3ccc(C(=O)NCc4ccc(F)cc4)cn23)cc1	none (no result: FLuc inh, hNpr1 antagonist)
O=C(NC1CCCN(c2cc(-c3ccc(F)cc3)[nH]n2)C1)c1cccc(Cl)c1 (configuration not stated)	NIH3T3 tox 17.8µM, HEK cytotox 35.5µM
CC(C)N1CCC(CCNC(=O)CCC[C@H]2NC[C@@H]3C[C@H]2CN(Cc2ccccc2)C3)CC1	none
CN(C)[S+](=O)([O-])c1ccc2c(c1)OCCN(Cc1ccc(F)cc1)C2	NIH3T3 tox inconclusive, HEK cytotox inconclusive
Cc1nn(-c2ccccc2)c2c1C(C1CC1)N(CC1CN(C(=O)C3CCCC3)C1)C2=O (configuration not stated)	NIH3T3 tox 45µM, HEK cytotox inconclusive (no result: FLuc inh, hNpr1 antagonist)
O=C(O)CCC(=O)N1Cc2ccccc2CC2(CCCN2Cc2ccccc2)C1 (configuration not stated)	none (no result: FLuc inh, hNpr1 antagonist)
O=c1[nH]nc2n1CCNCC2	none
Cc1[nH]cnc1C(=O)N1CCOc2c(O)cc(-c3csc4ccccc34)cc2C1	NIH3T3 tox 79µM, HEK cytotox 45µM
COc1ccc(-c2cc(-c3ccncc3)c3cncn3c2)cc1	FLuc inh inconclusive, NIH3T3 tox 35µM, HEK cytotox inconclusive
CCc1ncc(-c2c(-c3ccccc3)ncn2CCCOc2cccnc2)cn1	none
O[C@@H]1C[C@@H](c2nc(-c3ccccn3)no2)N(Cc2cccs2)C1	FLuc inh 35.5µM, HEK cytotox inconclusive
CSc1ccc(-c2cccc(C(=O)NCC(=O)NCc3ccccc3F)c2)cc1	HEK cytotox inconclusive (no result: FLuc inh, hNpr1 antagonist)
O=C(NCC1CC1)c1nc2c(o1)CCN(Cc1cccs1)CC2	FLuc inh 71µM, HEK cytotox inconclusive
O=c1n(-c2ccncc2)nc2n1CCN(Cc1ccc(F)cc1)C2	NIH3T3 tox inconclusive, hNpr1 antagonist inconclusive, HEK cytotox inconclusive
